PHOSPHO1 block: inhibitors of human PHOSPHO1 phosphatase | recombinant PHOSPHO1, absorbance phosphatase assay | Q8TCT1 | inhibition, % at 13.3 µM | hit rate 1.1% among 290,000 | AID 1565; in the data active = inhibition above about 60%
Target sequence (Q8TCT1 whole entry, looked up): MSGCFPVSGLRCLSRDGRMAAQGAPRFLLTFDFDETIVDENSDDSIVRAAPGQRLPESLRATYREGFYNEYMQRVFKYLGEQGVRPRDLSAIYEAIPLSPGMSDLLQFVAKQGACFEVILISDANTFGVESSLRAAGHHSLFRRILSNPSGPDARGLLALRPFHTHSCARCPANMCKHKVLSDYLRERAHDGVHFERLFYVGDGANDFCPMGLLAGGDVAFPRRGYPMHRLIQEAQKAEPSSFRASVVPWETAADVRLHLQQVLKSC
PfGluPho inh: PfG6PD (Plasmodium falciparum) enzyme inhibition. PfGluPho enzyme, NADPH resazurin-diaphorase fluorescence. inhibition, % at 20 µM. hit rate 0.78% among 350,000;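 active = inhibition reaching at least a set limit at 20 µM in the primary screen, cut at about 59% in these data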
ALR H2O2 inh: inhibitors of human sulfhydryl oxidase ALR; purified ALR, DTT oxidation, H2O2 HRP-luminol luminescence; inhibition, % (no concentration beside the values); hit rate 3.8% among 290,000; AID 485317;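 active = mean replicate inhibition above about 79%, with every replicate also reaching it, limit read from the data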
H9c2 protect: protects H9c2 cardiomyocytes from peroxide injury; H2O2 injury protection, ATPLite, 2 h; protection from H2O2 cell death, % at 20 µM; hit rate 0.63% among 360,000;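 active = compounds giving at least 50% protection of heart cells from peroxide-induced death in the single-dose screen, raw or plate-pattern-corrected value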
M18AAP inhibitor: blocks P. falciparum M18 aspartyl aminopeptidase. hit rate 1.2% among 290,000. inhibition, % at 7.35 µM. recombinant PfM18AAP, H-Glu-NHMec fluorogenic cleavage;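 active = inhibition above the campaign mean inhibition over all tested compounds plus 3 SD, cut at about 28% in these data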
Hits are given with their value. An excerpt weighted towards active compounds, which were near 5.6% of everything screened.

CCN(C(=O)c1sc(N)c(C#N)c1C)C1CCCCC1 was read as PHOSPHO1 block inactive, PfGluPho inh inactive, ALR H2O2 inh 96, H9c2 protect inactive and M18AAP inhibitor inactive.
`O=C(NC(Cc1ccccc1)C(=O)O)/C(=C/c1cccc([N+](=O)[O-])c1)NC(=O)c1cccc(Br)c1` (stereo not given) gave PHOSPHO1 block inactive, PfGluPho inh inactive, ALR H2O2 inh 98, H9c2 protect inactive and M18AAP inhibitor inactive.
Screening CCO/C(C)=N/Oc1cnc2ccccc2c1 returned H9c2 protect inactive.
COC(=O)c1cc(-c2cccc(OC)c2)n[nH]1 was read as PHOSPHO1 block inactive, PfGluPho inh inactive, ALR H2O2 inh inactive, H9c2 protect inactive and M18AAP inhibitor inactive.
`OC[C@@H]1CN(Cc2ccccc2)C[C@H](n2cnc3c(Nc4ccccc4)ncnc32)O1` gave H9c2 protect inactive.
CC(C)CN1CCN(C(=O)CCc2nnc(Cc3c[nH]c4ccccc34)o2)[C@@H](C)C1=O was read as PHOSPHO1 block 66, PfGluPho inh inactive, ALR H2O2 inh inactive, H9c2 protect inactive and M18AAP inhibitor inactive.
Cc1nc2c3ccccc3nc(NNC(=O)CCC(=O)NC3CCCC3)n2n1 was read as PHOSPHO1 block inactive, PfGluPho inh inactive, ALR H2O2 inh 78.5, H9c2 protect inactive and M18AAP inhibitor inactive.
Screening CC(C)N(CCC(=O)c1ccc2ccccc2c1)Cc1ccccc1 returned PfGluPho inh inactive, ALR H2O2 inh 97 and H9c2 protect inactive.
C=CCC1=C/C(=C\c2c(N)n3nc(CC(=O)N4CCCC4)sc3nc2=O)C=C(OC)C1=O was read as PHOSPHO1 block inactive, PfGluPho inh inactive, ALR H2O2 inh inactive, H9c2 protect inactive and M18AAP inhibitor inactive.
For NC(Cc1ccccc1)C(=O)N1CCCCC1 (stereo not given) the results were PHOSPHO1 block inactive, PfGluPho inh inactive, ALR H2O2 inh inactive, H9c2 protect inactive and M18AAP inhibitor inactive.
O=C(COC(=O)COc1cccc(C(F)(F)F)c1)NC1CCCC1 was read as PfGluPho inh inactive, ALR H2O2 inh inactive and H9c2 protect inactive.
For Cc1ccc(-n2c(O)c(/C=C3/C(c4ccccc4)=Nc4ccccc43)c(=O)[nH]c2=O)cc1 the results were PHOSPHO1 block inactive, PfGluPho inh inactive, ALR H2O2 inh 98.0, H9c2 protect inactive and M18AAP inhibitor inactive.
`COC(=O)c1ccc(CSc2nc3ccccc3c(=O)n2Cc2ccco2)o1` gave PHOSPHO1 block inactive, PfGluPho inh inactive, ALR H2O2 inh 93.6, H9c2 protect inactive and M18AAP inhibitor inactive.
For COCCN=C1NN=C(c2ccc(NC(C)=O)cc2)CS1 the results were PHOSPHO1 block inactive, PfGluPho inh inactive, ALR H2O2 inh inconclusive, H9c2 protect inactive and M18AAP inhibitor 28.4.
N#Cc1c(Cl)nsc1NCCN1CCOCC1 was read as PfGluPho inh inactive, ALR H2O2 inh inactive, H9c2 protect inactive and M18AAP inhibitor inactive.
COc1ccc(NC(NC(=O)c2ccc(OC)cc2)C(Cl)(Cl)Cl)cc1 (stereo not given) was read as PHOSPHO1 block inactive, PfGluPho inh inactive, ALR H2O2 inh 98, H9c2 protect inactive and M18AAP inhibitor inactive.
`O=C(/C=C/c1ccco1)N1CCc2ccccc21` gave PHOSPHO1 block inactive, PfGluPho inh inactive, ALR H2O2 inh inactive, H9c2 protect inactive and M18AAP inhibitor inactive.
`CC(C)c1ccc(Oc2cccc(C(=O)/C(C#N)=C/N(C)C)c2)cc1` gave PHOSPHO1 block inactive, PfGluPho inh inactive, ALR H2O2 inh 98.0, H9c2 protect inactive and M18AAP inhibitor inactive.
COc1ccc(C2Nc3cccc(O)c3C(=O)N2Cc2ccccc2)cc1COc1ccc(NC(C)=O)cc1 (stereo not given) was read as H9c2 protect inactive.
Screening CN(C)c1ccc(/C=C/c2nc3ccccc3c(=O)n2-c2ccc(C(=O)O)cc2)cc1 returned PHOSPHO1 block inactive, PfGluPho inh inactive, ALR H2O2 inh 99.0, H9c2 protect inactive and M18AAP inhibitor inactive.
Screening CC(C)CC1=NN2C(=N)/C(=C\c3coc4ccccc4c3=O)C(=O)N=C2S1 returned PHOSPHO1 block inactive, PfGluPho inh inactive, H9c2 protect inactive and M18AAP inhibitor inactive.
For CC1CCN(C(=O)c2ncn3c2c(=O)[nH]c2cccnc23)CC1 the results were PfGluPho inh inactive and H9c2 protect inactive.
Screening O=C1c2ccccc2C(=O)N1Nc1ccccc1 returned PHOSPHO1 block inactive, PfGluPho inh inactive, H9c2 protect inactive and M18AAP inhibitor inactive.
`CC1(C)CC(=O)C2=C(C1)Nc1ccccc1NC2c1cccs1` (stereo not given) gave PHOSPHO1 block inactive, PfGluPho inh inactive, ALR H2O2 inh 98.6, H9c2 protect inactive and M18AAP inhibitor inactive.

Screens (PubChem)
